Source: PubChem (Broad Institute)
ERAP1 inh – blocks human ERAP1 aminopeptidase activity | 0.15% of 340,000 active | inhibition, % at 10.7 µM | Q9NZ08 | recombinant ERAP1, Leu-AMC fluorescence, 60 min | AID 652197;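 active means mean replicate inhibition of at least 30%, or all replicates individually reaching that 30% level; inactive means mean below 30% and not every replicate reaching it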
DENV2 CPE – DENV2-induced cell death inhibition | DENV2-infected cells, cytopathic effect rescue, plate reader | CPE inhibition, % at 9.99 µM | 1.7% of 350,000 active | AID 651640; in the data active means CPE inhibition above about 20%, passing the limit was not always enough; inconclusive means no clear call, values can overlap the other calls; tested in BHK-21 cells
RAD52 inh – inhibitors of human RAD52 DNA annealing. P43351. recombinant RAD52 DNA annealing, FRET fluorescence. inhibition, % at 18.7 µM. 0.46% of 360,000 active. AID 651710;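 active means every replicate showing at least 50% inhibition; inconclusive means mean inhibition at least 50% but not in every replicate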
FGF22 binding – shifts melting point of recombinant human FGF22; Q9HCT0; recombinant FGF22 thermal shift, SYPRO orange fluorescence; percent of sucrose octasulfate shift, DMSO zero; activity (Tm shift, normalised), % at 9.99 µM; 1.5% of 340,000 active;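 active means mean Tm shift, scaled 0 neutral to 100 positive control, at about 1.3% or above, every replicate too, limit read from the data; inconclusive means no clear call, values can overlap the other calls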
Target sequence (Q9HCT0 whole entry, looked up): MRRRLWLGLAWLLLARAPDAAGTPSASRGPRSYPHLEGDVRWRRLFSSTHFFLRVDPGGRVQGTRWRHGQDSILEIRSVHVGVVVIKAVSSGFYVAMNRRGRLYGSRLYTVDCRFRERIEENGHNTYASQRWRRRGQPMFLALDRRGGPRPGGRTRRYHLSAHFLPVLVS
MLL AF4-AF9 inh – MLL-AF4/AF9 protein interaction inhibition. AlphaScreen, biotin-AF4 peptide binding to FLAG-AF9. 0.47% of 350,000 active. inhibition, % at 10 µM. P42568;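 active means every replicate reaching a set inhibition limit, whatever the replicate mean, cut at about 25% in these data; inconclusive means mean inhibition reaches that limit but some replicates miss it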
DNA binder FP – DNA binding artifact in RAD52 counter-screen. shares compounds with RAD52 inh. Salmon sperm DNA/acridine orange FP displacement. AC50, µM. 8% of 1,000 active. AID 652128;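 active means fitted half-maximal concentration for signal loss at or below twice the highest dose tested, in every separate run, actives reach about 64 µM in these data; inconclusive means runs disagree, or flat partial signal loss, or poor fit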
Hits are given with their value; 0 = inactive; ? = inconclusive; - = no result given. This is a sample that favours compounds with a hit; in the whole collection about 4% have one here.

SMILES | ERAP1 inh | DENV2 CPE | RAD52 inh | FGF22 binding | MLL AF4-AF9 inh | DNA binder FP
O=[N+]([O-])c1ccc(N2CCCCC2)c2ncccc12 | 0 | 0 | 0 | - | 0 | -
CCCCCCCCCCCCCCCC[N+](C)(C)C | 42.4 | ? | 80.1 | 0 | 0 | ?
CC=Cc1ccc2n(c1=O)C[C@H]1[C@H](CO)[C@@H](C(=O)OC)[C@@H]2N1CC1CCCCC1 (mixture of isomers) | 0 | 0 | 0 | 0 | 0 | -
CN(CCOc1ccc(C=C2C(=O)NC(=O)NC2=O)cc1)c1ccccn1 | 0 | 0 | 0 | 0 | 0 | -
C[C@]1(O)CCC2C3CC[C@H]4C[C@@H](OC(=O)[C@@H](N)CCCCN)CC[C@]4(C)C3CC[C@@]21C (stereo not given in full) | 0 | 0 | 87.8 | 0 | 0 | 0
COc1cc2c3c(c1OC)Oc1ccc(cc1)C[C@H]1c4c(cc(OC)c(OC)c4Oc4ccc(cc4)C[C@@H]3N(C)CC2)CCN1C | 0 | 0 | 0 | 0 | ? | -
C=C1[C@@H](OC(C)=O)[C@]23C[C@@H]1[C@@H](OC(C)=O)CC2[C@]12C4C[C@H]3[C@H]1N(CC)C[C@]4(C)CC[C@@H]2O (stereo not given in full) | - | 0 | 78.3 | 0 | 0 | 0
Fc1ccccc1CNC1CN2CCC1CC2 (stereo not given) | 0 | 0 | 0 | 0 | 0 | -
O=C1CNC[C@H]2[C@@H](c3ccc(Br)cc3)[C@H](CO)N12 | 0 | 0 | 0 | 0 | 0 | -
COc1cc2c3cc1Oc1c(OC)c(OC)cc4c1[C@H](Cc1ccc(cc1)Oc1cc(ccc1O)C[C@H]3N(C)CC2)N(C)CC4 | 0 | 0 | 58.5 | 0 | 0 | 0
CCN1CCC(N(C)C2CCCCC2)CC1 | 0 | 0 | 0 | 0 | 0 | -
O=c1[nH]c2ccccc2n1C1CCN(Cc2ccc(-c3[nH]c4cc5ncnc5cc4nc3-c3ccccc3)cc2)CC1 | 0 | 0 | 53.7 | 0 | 0 | 0
Cc1ccc(OC(=O)N(C)C[C@H]2OCc3ccccc3-c3c(n(C)c4ccccc34)C(=O)N([C@@H](C)CO)C[C@H]2C)cc1 | 0 | 0 | 0 | 0 | 0 | -
CC[N+](C)(CC)CCCCOc1ccc2c(c1)C(=O)c1cc(OCCCC[N+](C)(CC)CC)ccc1-2 | 68.1 | 0 | 104.7 | 0 | 0 | 19.3µM
ClCCN1CCN(c2ccnc3cc(Cl)ccc23)CC1 | 0 | 0 | 68.5 | 0 | 0 | 0
COC(=O)[C@H]1[C@H](CO)[C@H]2Cn3c(ccc(-c4cccc(OC)c4)c3=O)[C@@H]1N2CC1CC1 | 0 | 0 | 0 | 0 | 0 | -
Oc1ccc2c3c1O[C@H]1c4[nH]c5c(c4CC4(O)C(C2)N(CC2CC2)CCC314)CC1(O)[C@H]2Cc3ccc(O)c4c3[C@@]1(CCN2CC1CC1)C5O4 (stereo not given in full) | 0 | 0 | 83.5 | 0 | - | 0
Ic1ccccc1CN[C@@H]1C2CCN(CC2)[C@@H]1C(c1ccccc1)c1ccccc1 | 0 | 0 | 62.2 | 0 | 0 | 0
COc1cc2c3cc1Oc1cc(ccc1O)C[C@@H]1c4c(cc(OC)c(O)c4Oc4cccc(c4)C[C@@H]3N(C)CC2)CC[N+]1(C)C | 0 | 0 | 69.5 | 0 | 0 | 0
NC(Cc1ccc(O)cc1)C(=O)NN=Cc1ccc(N(CCCl)CCCl)cc1 (stereo not given) | 0 | 0 | 0 | 0 | 0 | -
COC(=O)[C@@H]1[C@@H](CO)[C@@H]2Cn3c(ccc(-c4ccccc4F)c3=O)[C@H]1N2Cc1ccccc1 | 0 | 0 | 0 | 0 | 0 | -
